Experimental data published in the supplement of paper PMC7184167.
Structures can show the parent of a compound that is named as a salt.

system: replication-induced senescent mouse newborn dermal fibroblasts (NBF); assay: relative cell viability of senescent cells (fraction); higher = less killing of senescent cells; details: 1 µM; 3 days
Method: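 Replication-induced senescent newborn mouse skin fibroblasts (NBFs) in 24-well plates were treated with a Selleck FDA-approved drug library at 1 µM for 3 days.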

Question: With CCCOc1ccc(C(=O)OCCN(CC)CC)cc1N [Proparacaine HCl] as the molecule, how does the relative cell viability read?
Answer: 0.992

Question: For C[C@H]1C[C@@H]2[C@H]([C@@H](O)C[C@@]3(C)[C@H]2CC[C@]3(O)C(=O)CO)[C@@]2(C)C=CC(=O)C=C12 [Methylprednisolone], which relative cell viability is on record?
Answer: 1.09

Question: For COc1ccc2[nH]c([S@@+]([O-])Cc3ncc(C)c(OC)c3C)nc2c1 [NEXIUM (esomeprazole magnesium)], which relative cell viability is on record?
Answer: 1.07

Question: Which relative cell viability does the source give for COC(=O)[C@H](c1ccccc1Cl)N1CCc2sccc2C1 [Clopidogrel] here?
Answer: 0.983

Question: For C[C@H](CCC(=O)O)[C@H]1CC[C@H]2[C@@H]3[C@H](O)C[C@@H]4C[C@H](O)CC[C@]4(C)[C@H]3CC[C@]12C [Chenodeoxycholic Acid], which relative cell viability is on record?
Answer: 1.06

Question: How did the relative cell viability turn out when C[C@]12CC[C@@H]3c4ccc(O)cc4CC[C@H]3[C@@H]1CCC2=O [Estrone] was run?
Answer: 1

Question: For COCCOC(=O)C1=C(C)NC(C)=C(C(=O)OC(C)C)C1c1cccc([N+](=O)[O-])c1 (stereo unspecified) [Nimodipine], which relative cell viability is on record?
Answer: 1.15

Question: Which relative cell viability does the source give for CCN(CCO)CCCOc1ccc2c(Nc3cc(CC(=O)Nc4cccc(F)c4)[nH]n3)ncnc2c1 [Barasertib (AZD1152-HQPA)] here?
Answer: 1

Question: How did the relative cell viability turn out when C[C@H]1[C@H](NC(=O)/C(=N\OC(C)(C)C(=O)O)c2csc(N)n2)C(=O)N1S(=O)(=O)O [Aztreonam] was run?
Answer: 1.06

Question: For C[C@](N)(Cc1ccc(O)c(O)c1)C(=O)O [Methyldopa], which relative cell viability is on record?
Answer: 0.971

Question: For CC[C@H]1OC(=O)[C@H](C)[C@@H](O[C@H]2C[C@@](C)(OC)[C@@H](O)[C@H](C)O2)[C@H](C)[C@@H](O[C@@H]2O[C@H](C)C[C@H](N(C)C)[C@H]2O)[C@](C)(O)C[C@@H](C)CN(C)[C@H](C)[C@@H](O)[C@]1(C)O [Azithromycin], which relative cell viability is on record?
Answer: 0.879
